Results filed as inconclusive are left out. The source made the active and inactive calls. Calls come from the whole dose curve; as a rule, active = well fitted curve in the direction sought with a large enough effect in the repeat runs; inconclusive = weak or mixed curves; inactive = no such curve, though single readings can be large; an effect the other way counts as inactive or inconclusive.
% is set by controls: 0 for no effect and ±100 for the full control effect.

The first assay is described as follows: A CellTox Green Cytotoxicity Assay to monitor cytotoxicity in HepG2 cells - 16 hour (AID 1224876). Note: nearly all actives have a fitted effect of over 45% in size. Conditions: CellTox Green fluorescence; series mostly up to 76.8 µM; cytotoxicity increase: at the top concentration. A digest of the protocol:
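Real-time, homogeneous cytotoxicity readout: dead-cell DNA staining by CellTox Green in HepG2 monolayers, fluorescence measured at timed intervals up to 40 h of continuous compound exposure.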
As for `CC1(C)CON(Cc2ccccc2Cl)C1=O`, the “cytotoxicity increase” value was 1.24% (inactive).
On the same count and under the same terms, the result for `NC(=S)C(N)=S` reads -1.72% (inactive).
Same read-out and setting: the value for `C=C(C)[C@@H]1CC=C(C=O)CC1` was 1.04% (inactive).
Same read-out and setting: the value for `CCCCOP(=O)(O)OCCCC` was 2.56% (inactive); that for `NC(=O)O` was -10.4% (inactive); that for `O=[N+]([O-])c1cccc2cccnc12` was 1.32% (inactive).
For `CC1=C(C(=O)O)N2C(=O)[C@@H](N)[C@H]2SC1`, the cytotoxicity increase is -9.17% [at 15.8 µM] (inactive).
Still for that read-out and setting: the value for `Cc1cc(C)nc(Nc2ccccc2)n1` was 2.7% (inactive); that for `CCS(=O)(=O)C(C)(C)S(=O)(=O)CC` was -2.92% [at 35.3 µM] (inactive).
Same read-out and setting: the value for `CNC(=O)Oc1c(C(C)(C)C)cc(C)cc1C(C)(C)C` was -1.79% (inactive).
Same read-out and setting: the value for `CCOC(=O)CP(=O)(OCC)OCC` was -10.2% (inactive).
`CNC(=O)Oc1ccccc1C1OCCO1`: the “cytotoxicity increase” value was -6.52% (inactive).
Take `CC(=O)Nc1cc([As](=O)(O)O)ccc1O`: the “cytotoxicity increase” value was -6.68% [at 35.3 µM] (inactive).
On the same count and under the same terms, the value for `ClC(Br)Br` was -2.41% (inactive); that for `OC(c1ccc(F)cc1)(c1cncnc1)c1ccccc1Cl` (stereo unspecified) was -0.153% (inactive); that for `C[N+](C)=CCl` was -12% (inactive).
On the same count and under the same terms, the value for `CCC1(c2ccccc2)C(=O)NC(=O)NC1=O` was 2.52% (inactive); that for `CC(Cl)(Cl)[N+](=O)[O-]` was 1.2% (inactive); that for `CCOP(=O)(OCC)OP(=O)(OCC)OCC` was 0.0926% (inactive).

A further assay in a line: qHTS RealTime-Glo MT Cell Viability Assay in HepG2 cells - 32 hour (AID 1224877). Note: nearly all actives have a fitted effect of over 55% in size. Conditions: RealTime-Glo luminescence; series mostly up to 76.8 µM; activity change, negative = cytotoxic: at the top concentration. Summed up:
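HepG2 cells (600/well) were dispensed with RealTime-Glo reagents, incubated 5 h at 37 °C, then treated with compounds in DMSO for up to 40 h. Nonlytic NanoLuc luminescence reflecting viable cells was read at each stated time point.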
Background: In qHTS, concentration-response curves come from the screen itself.
`OC(c1ccccc1)(c1ccccc1)C1CCNCC1`: the “activity change, negative = cytotoxic” value is -3.58% [at 35.3 µM] (inactive).
On the same count and under the same terms, the value for `COC(=O)c1c(C(F)F)nc(C(F)(F)F)c(C2=NCCS2)c1CC(C)C` was -9.74% (inactive); that for `O=C(CCN1CC1)OCC(CO)(COC(=O)CCN1CC1)COC(=O)CCN1CC1` was -0.587% (inactive); that for `CC(C)NCC(O)c1ccc(N)c(C#N)c1` (stereo unspecified) was 0.911% [at 35.3 µM] (inactive).
Still for that read-out and setting: the value for `O=C(Nc1ccccc1)c1ccccc1I` was -9.14% (inactive); that for `CC(=O)CCc1ccc2c(c1)OCO2` was 2.37% (inactive); that for `OC(Cn1cncn1)(c1ccc(F)cc1)c1ccccc1F` (stereo unspecified) was -5.51% (inactive).
Same read-out and setting: the result for `COCC(=O)N(c1c(C)cccc1C)N1CCOC1=O` reads 0.589% (inactive); that for `O=NN1CCN(N=O)CC1`, -6.97% (inactive); that for `ClCCCN1CCN(c2cccc(Cl)c2)CC1`, -1.95% [at 35.3 µM] (inactive).
Take `N#Cc1ccncc1`: the “activity change, negative = cytotoxic” value was 2.65% (inactive).
Same read-out and setting: the result for `Cc1cccc(C#N)c1` reads 2.77% (inactive).
With `ClCCOCOCCCl`, the “activity change, negative = cytotoxic” value was -0.931% (inactive).
Still for that read-out and setting: the value for `CCN(Cc1ccc(Cl)nc1)/C(=C/[N+](=O)[O-])NC` was 2.48% [at 35.3 µM] (inactive); that for `CC(C)(C)NCC(O)c1cc(Cl)c(N)c(Cl)c1` (stereo unspecified) was 0.566% [at 35.3 µM] (inactive).
The same measure, in the same setting: the result for `CCCSP(=S)(OCC)Oc1ccc(Cl)cc1Cl` (stereo unspecified) reads -10.2% (inactive).
On the same count and under the same terms, the value for `CCOP(=S)(Oc1cnc(C(C)(C)C)nc1)OC(C)C` (stereo unspecified) was -8.13% (inactive); that for `CCC(C)(C)c1cc(-n2nc3ccccc3n2)c(O)c(C(C)(C)CC)c1` was -4.79% (inactive); that for `CC1(C)CON(Cc2ccccc2Cl)C1=O` was -3.85% (inactive).
With `NC(=S)C(N)=S`, the “activity change, negative = cytotoxic” value was 1.82% (inactive).
Still for that read-out and setting: the result for `C=C(C)[C@@H]1CC=C(C=O)CC1` reads 3.75% (inactive); that for `CCCCOP(=O)(O)OCCCC`, -1.7% (inactive); that for `NC(=O)O`, 3.95% (inactive).
On the same count and under the same terms, the value for `O=[N+]([O-])c1cccc2cccnc12` was -0.807% (inactive); that for `CC1=C(C(=O)O)N2C(=O)[C@@H](N)[C@H]2SC1` was 1.22% [at 15.8 µM] (inactive).
Still for that read-out and setting: the value for `Cc1cc(C)nc(Nc2ccccc2)n1` was 1.29% (inactive).
With `CCS(=O)(=O)C(C)(C)S(=O)(=O)CC`, the “activity change, negative = cytotoxic” value was 3.79% [at 35.3 µM] (inactive).
The same measure, in the same setting: the result for `CNC(=O)Oc1c(C(C)(C)C)cc(C)cc1C(C)(C)C` reads 1.15% (inactive); that for `CCOC(=O)CP(=O)(OCC)OCC`, 0.898% (inactive); that for `CNC(=O)Oc1ccccc1C1OCCO1`, 1.94% (inactive).
On the same count and under the same terms, the value for `CC(=O)Nc1cc([As](=O)(O)O)ccc1O` was -9.55% [at 35.3 µM] (inactive).
The same measure, in the same setting: the result for `ClC(Br)Br` reads 0.163% (inactive).
Consider `OC(c1ccc(F)cc1)(c1cncnc1)c1ccccc1Cl` (stereo unspecified), for which the “activity change, negative = cytotoxic” value is -5.07% (inactive).
Same read-out and setting: the result for `C[N+](C)=CCl` reads 3.05% (inactive); that for `CCC1(c2ccccc2)C(=O)NC(=O)NC1=O`, 2.55% (inactive); that for `CC(Cl)(Cl)[N+](=O)[O-]`, 0.319% (inactive).
On the same count and under the same terms, the result for `CCOP(=O)(OCC)OP(=O)(OCC)OCC` reads -0.155% (inactive).

Values taken from PubChem BioAssay (Tox21).
